Records with an inconclusive call do not appear. Active and inactive are the calls of the source. Calls follow the shape of the dose curve; as a rule, active = well fitted curve in the direction sought with a large enough effect; inconclusive = small, poorly fitted or top-dose-only effect, or another doubt; inactive = no such curve, though single readings can be large; an effect the other way counts as inactive or inconclusive.
Key:
CRL-7250 = normal cell line; experiment: Cytotoxic Profiling of Annotated Libraries Using Quantitative High-Throughput Screening (AID 1296008); conditions: Five cell lines viability, CellTiter-Glo ATP luminescence, 48-72 h; max response: stronger effect = lower value; also: nearly all actives have a fitted effect of over 60% in size; as to max response: % is scaled to controls: 0 for no effect and ±100 for the full control effect
Outline: (§1)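 Cells exposed to compounds for 48 or 72 hr at 37 degrees Celsius. Viability read as ATP-coupled luminescence with CellTiter-Glo after 10 min at room temperature.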

HEK293 = experiment: as above; conditions: Five cell lines viability, CellTiter-Glo ATP luminescence, 48-72 h; max response: stronger effect = lower value
Outline: as §1

HaCat [1] = experiment: as above; conditions: Five cell lines viability, CellTiter-Glo ATP luminescence, 48-72 h; max response: stronger effect = lower value
Outline: as §1

KB-3-1 = experiment: as above; conditions: Five cell lines viability, CellTiter-Glo ATP luminescence, 48-72 h; max response: stronger effect = lower value
Outline: as §1

NIH3T3 [2] = experiment: as above; conditions: Five cell lines viability, CellTiter-Glo ATP luminescence, 48-72 h; max response: stronger effect = lower value
Outline: as §1

HACAT [3] = experiment: qHTS assay to identify novel small-molecules to repurpose for Merkel cell carcinoma treatment (AID 1296009); conditions: MCC and control cell lines, CellTiter-Glo viability, 72 h; at 44.8 µM (top of the series) unless noted; also: nearly all actives have a fitted effect of over 60% in size
Outline: (§2)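 Dose-response viability screen; 72 hr exposure at 37 degree celsius; CellTiter-Glo added, 10 min room temperature, luminescence read; RLUs scaled between no-cell and DMSO wells.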

NIH3T3 [4] = experiment: as above; conditions: MCC and control cell lines, CellTiter-Glo viability, 72 h; at 44.8 µM (top of the series) unless noted
Outline: as §2

C33A = experiment: Primary qHTS to identify gynecologic anti-cancer compounds using libraries of approved drugs and bioactive compounds (AID 1345084); conditions: Gynecologic cancer cell panel viability, ATPlite luminescence, 48 h; series mostly up to 57.5 µM; also: % is scaled to controls: 0 for no effect and ±100 for the full control effect; nearly all actives have a fitted effect of over 55% in size
Outline: (§3)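 ATP-based viability (ATPlite), 1,000 cells/well, 16 h pre-incubation, 48 h compound at 37 C, 5% CO2, 15 min RT before read.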

CAOV3 = experiment: as above; conditions: Gynecologic cancer cell panel viability, ATPlite luminescence, 48 h; series mostly up to 57.5 µM
Outline: as §3

CASKI = experiment: as above; conditions: Gynecologic cancer cell panel viability, ATPlite luminescence, 48 h; series mostly up to 57.5 µM
Outline: as §3

Es-2 = experiment: as above; conditions: Gynecologic cancer cell panel viability, ATPlite luminescence, 48 h; series mostly up to 57.5 µM
Outline: as §3

HeLa = experiment: as above; conditions: Gynecologic cancer cell panel viability, ATPlite luminescence, 48 h; series mostly up to 57.5 µM
Outline: as §3

Hek293T = experiment: as above; conditions: Gynecologic cancer cell panel viability, ATPlite luminescence, 48 h, control line for the selectivity index; series mostly up to 57.5 µM
Outline: as §3

JEG-3 = experiment: as above; conditions: Gynecologic cancer cell panel viability, ATPlite luminescence, 48 h; series mostly up to 57.5 µM
Outline: as §3

OV90 = experiment: as above; conditions: Gynecologic cancer cell panel viability, ATPlite luminescence, 48 h; series mostly up to 57.5 µM
Outline: as §3

PA-1 = experiment: as above; conditions: Gynecologic cancer cell panel viability, ATPlite luminescence, 48 h; series mostly up to 57.5 µM
Outline: as §3

O=C(O)Cn1nnc(-c2ccc(CN(CCCCOc3ccc(CN4CCCC4)cc3)CCc3ccccc3)cc2)n1
inactive: outcome (CRL-7250) | max response (HEK293) -0.898% | outcome (HaCat [1]) | max response (KB-3-1) 9.81% | outcome (NIH3T3 [2]) | outcome (HACAT [3]) | outcome (NIH3T3 [4]) | Potency (C33A) | Potency (CAOV3) | outcome (CASKI) | Potency (Es-2) | Potency (HeLa) | Potency (Hek293T) | Potency (JEG-3) | Potency (OV90) | Potency (PA-1)

CC1(O)CC(O)C2C(C(=O)O)=COC(OC3OC(CO)C(O)C(O)C3OC(=O)/C=C/c3ccc(O)cc3)C21 (centres undefined)
inactive: max response (CRL-7250) 2.15% | max response (HEK293) 1.1% | outcome (HaCat [1]) | max response (KB-3-1) 6.91% | outcome (NIH3T3 [2]) | outcome (HACAT [3]) inactive [at 17.4 µM] | outcome (NIH3T3 [4]) inactive [at 17.4 µM] | Potency (C33A) | Potency (CAOV3) | outcome (CASKI) | Potency (Es-2) | Potency (HeLa) | Potency (Hek293T) | Potency (JEG-3) | Potency (OV90) | Potency (PA-1)

COCCCc1sc(-c2ccccc2)nc1C(=O)Nc1ccccc1-c1nc2cc(CN3CCCC3)cnc2s1
inactive: outcome (CRL-7250) | max response (HEK293) -7.81% | outcome (HaCat [1]) | outcome (KB-3-1) | outcome (NIH3T3 [2]) | outcome (HACAT [3]) inactive [at 17.4 µM] | outcome (NIH3T3 [4]) inactive [at 17.4 µM] | Potency (C33A) | Potency (CAOV3) | outcome (CASKI) | Potency (Es-2) | Potency (HeLa) | Potency (Hek293T) | Potency (JEG-3) | Potency (OV90) | Potency (PA-1)

COc1cc(C)c(C(=O)NC2C(C)OC(OC3CCC(C)C4C3C=C(C)C3/C(C)=C\CC/C(C)=C/C5(C)C=C(C(=O)O)C(C)CC56OC(=O)/C(=C(\O)C34C)C6=O)C(O)C2(C)O)c(O)c1 (centres undefined)
inactive: max response (CRL-7250) -0.565% | max response (HEK293) -0.938% | outcome (HaCat [1]) | max response (KB-3-1) -0.929% | outcome (NIH3T3 [2]) | outcome (HACAT [3]) inactive [at 9.27 µM] | outcome (NIH3T3 [4]) inactive [at 9.27 µM] | activity change, negative = cytotoxicity (C33A) 8.62% [at 11.6 µM] | activity change, negative = cytotoxicity (CAOV3) 11.9% [at 11.6 µM] | activity change, negative = cytotoxicity (CASKI) 23.4% [at 11.6 µM] | activity change, negative = cytotoxicity (Es-2) -2.46% [at 11.6 µM] | activity change, negative = cytotoxicity (HeLa) 2.6% [at 11.6 µM] | activity change, negative = cytotoxicity (Hek293T) 9.94% [at 11.6 µM] | activity change, negative = cytotoxicity (JEG-3) 4.16% [at 11.6 µM] | activity change, negative = cytotoxicity (OV90) 6.29% [at 11.6 µM] | activity change, negative = cytotoxicity (PA-1) -2.04% [at 11.6 µM]

O=C(O)CC1CCC(c2ccc(NC(=O)c3nnc(Nc4ccc(F)c(F)c4)o3)cc2)CC1 (centres undefined)
inactive: max response (CRL-7250) 1.15% | max response (HEK293) 1.04% | outcome (HaCat [1]) | outcome (KB-3-1) | outcome (NIH3T3 [2]) | outcome (HACAT [3]) | outcome (NIH3T3 [4]) | Potency (C33A) | Potency (CAOV3) | outcome (CASKI) | Potency (Es-2) | Potency (HeLa) | Potency (Hek293T) | Potency (JEG-3) | Potency (OV90) | Potency (PA-1)

C=C1CC[C@@]2(OC1)O[C@H]1CC3[C@@H]4CC=C5C[C@H](O[C@H]6OC[C@@H](O)C(O)[C@@H]6O[C@@H]6O[C@@H](C)[C@H](O)[C@@H](O[C@@H]7O[C@H](CO)[C@@H](O)[C@H](O)[C@H]7O)[C@H]6O)C[C@@H](O)[C@]5(C)C4CC[C@]3(C)[C@H]1[C@@H]2C (some centres undefined)
inactive: max response (CRL-7250) 3.7% | max response (HEK293) -14.3% | outcome (HaCat [1]) | max response (KB-3-1) -1.49% | outcome (NIH3T3 [2]) | outcome (HACAT [3]) inactive [at 9.27 µM] | outcome (NIH3T3 [4]) inactive [at 9.27 µM] | activity change, negative = cytotoxicity (C33A) 2.1% [at 11.6 µM] | activity change, negative = cytotoxicity (CAOV3) -11% [at 11.6 µM] | activity change, negative = cytotoxicity (CASKI) -7.31% [at 11.6 µM] | activity change, negative = cytotoxicity (Es-2) -3.81% [at 11.6 µM] | activity change, negative = cytotoxicity (HeLa) 12.1% [at 11.6 µM] | activity change, negative = cytotoxicity (Hek293T) 9.36% [at 11.6 µM] | activity change, negative = cytotoxicity (JEG-3) -8.07% [at 11.6 µM] | activity change, negative = cytotoxicity (OV90) 6.02% [at 11.6 µM] | activity change, negative = cytotoxicity (PA-1) 3.82% [at 11.6 µM]

C[C@H]1CC[C@@]2(OC1)O[C@H]1CC3C4CC[C@H]5C[C@@H](O[C@@H]6O[C@H](CO)[C@H](O[C@@H]7O[C@H](CO)[C@@H](O)[C@H](O[C@@H]8OC[C@@H](O)[C@H](O)[C@H]8O)[C@H]7O[C@@H]7O[C@H](CO)[C@@H](O)[C@H](O)[C@H]7O)[C@H](O)[C@H]6O)[C@H](O)C[C@]5(C)C4=CC(=O)[C@]3(C)[C@H]1[C@@H]2C (some centres undefined)
inactive: max response (CRL-7250) -0.886% | max response (HEK293) 3.61% | outcome (HaCat [1]) | outcome (KB-3-1) | outcome (NIH3T3 [2]) | outcome (HACAT [3]) inactive [at 9.27 µM] | outcome (NIH3T3 [4]) inactive [at 9.27 µM] | activity change, negative = cytotoxicity (C33A) 4.61% [at 11.6 µM] | activity change, negative = cytotoxicity (CAOV3) 5.57% [at 11.6 µM] | activity change, negative = cytotoxicity (CASKI) -2.7% [at 11.6 µM] | activity change, negative = cytotoxicity (Es-2) -0.121% [at 11.6 µM] | activity change, negative = cytotoxicity (HeLa) 9.97% [at 11.6 µM] | activity change, negative = cytotoxicity (Hek293T) 0.949% [at 11.6 µM] | activity change, negative = cytotoxicity (JEG-3) -0.32% [at 11.6 µM] | activity change, negative = cytotoxicity (OV90) -5.92% [at 11.6 µM] | activity change, negative = cytotoxicity (PA-1) 7.95% [at 11.6 µM]

O=C(O)CCc1ccc(NCc2cccc3c2CCCN3CCOc2ccccc2)cc1F
inactive: max response (CRL-7250) 0.539% | max response (HEK293) 0.703% | outcome (HaCat [1]) | max response (KB-3-1) 2.13% | outcome (NIH3T3 [2]) | outcome (HACAT [3]) | outcome (NIH3T3 [4]) | Potency (C33A) | Potency (CAOV3) | outcome (CASKI) | Potency (Es-2) | Potency (HeLa) | Potency (Hek293T) | Potency (JEG-3) | Potency (OV90) | Potency (PA-1)

C/C(=C\CCC1(C)C2CC3C(C2)C31C)C(=O)O (centres undefined)
inactive: outcome (CRL-7250) | max response (HEK293) -2.35% | outcome (HaCat [1]) | outcome (KB-3-1) | outcome (NIH3T3 [2]) | outcome (HACAT [3]) | outcome (NIH3T3 [4]) | Potency (C33A) | Potency (CAOV3) | outcome (CASKI) | Potency (Es-2) | Potency (HeLa) | Potency (Hek293T) | Potency (JEG-3) | Potency (OV90) | Potency (PA-1)

From PubChem BioAssay (NCATS)
